# From PubChem BioAssay
# Pf growth 48h: P. falciparum growth inhibition at 48 hours (one generation); AID 504832; Potency, µM (top dose mostly 28.7 µM), without a hit: at the top dose activity change, negative = inhibition, most hits filed as inhibitors; 5.9% of 310,000 active; P. falciparum luciferase growth in erythrocytes, 48 h; note: potency is the fitted concentration of half-maximal effect; % is set by controls: 0 for no effect and ±100 for the full control effect
#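 A one-generation exposure of luciferase-tagged malaria parasites in RPMI 1640/Albumax erythrocyte culture, 37 C and 5% CO2. Inhibition is inferred from decreased luminescence after adding detection reagent.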
# Shiga inhibitor: blocks Shiga toxin action in Vero cells | 9.2% of 290,000 active | inhibition, % at 38.7 µM | Vero cells, Shiga toxin protein synthesis inhibition reporter | AID 2315; in the data active = inhibition mostly above about 28%, no sharp cut-off; inactive = mostly below about 43%; note: 0% is about no effect
# Pf growth 96h: inhibits malaria parasite growth, 96 h. P. falciparum luciferase reporter growth, 96 h. Potency, µM (titrated, usually from 28.7 µM), inactives show top-dose activity change, negative = inhibition, most hits filed as inhibitors. 6.9% of 320,000 active; note: potency is the fitted concentration of half-maximal effect; % is set by controls: 0 for no effect and ±100 for the full control effect
#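 96 h incubation, 37 C, 5% CO2, of luciferase-reporter P. falciparum-infected RBCs (2% hematocrit, 0.05% parasitemia final) with test compounds; endpoint luminescence.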
# CHX counter: affects cycloheximide protein synthesis inhibition readout, counter-screen | cell reporter, cycloheximide protein synthesis inhibition counterscreen | max response, % | 12% of 300,000 active | AID 2314; in the data active = max response mostly above about 13%, no sharp cut-off; inactive = mostly below about 14%; note: read at 38.3 µM for the half of the compounds with a filed dose; 0% is about no effect
# LmPK inhibitor: inhibitors of Leishmania mexicana pyruvate kinase | purified LmPK, Kinase-Glo ATP luminescence, 1 h | Potency, µM (top dose mostly 57.5 µM), for inactives: top-dose activity change, negative = inhibition, usual class: inhibitors | 0.37% of 290,000 active | AID 1721; note: potency is the fitted concentration of half-maximal effect; % is set by controls: 0 for no effect and ±100 for the full control effect
# Target sequence (Q27686 whole entry, looked up): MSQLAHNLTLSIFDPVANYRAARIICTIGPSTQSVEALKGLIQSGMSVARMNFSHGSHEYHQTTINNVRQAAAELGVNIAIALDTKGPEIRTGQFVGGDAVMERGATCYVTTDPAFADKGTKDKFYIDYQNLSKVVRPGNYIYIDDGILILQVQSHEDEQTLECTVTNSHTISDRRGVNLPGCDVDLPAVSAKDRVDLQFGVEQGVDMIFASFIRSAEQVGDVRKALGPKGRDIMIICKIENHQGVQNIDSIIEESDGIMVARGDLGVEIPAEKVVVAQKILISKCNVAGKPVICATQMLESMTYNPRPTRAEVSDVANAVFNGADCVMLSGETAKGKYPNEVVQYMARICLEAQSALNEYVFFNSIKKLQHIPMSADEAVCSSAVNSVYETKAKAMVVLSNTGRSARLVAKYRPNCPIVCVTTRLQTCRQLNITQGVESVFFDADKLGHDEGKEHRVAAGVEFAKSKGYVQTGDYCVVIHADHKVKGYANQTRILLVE
#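 Kinase-Glo luminescence read after 1 h RT reaction of 0.1 nM LmPK with 0.5 mM PEP and 0.1 mM ADP. Activity scaled between uninhibited and enzyme-free controls.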
# * hit, by the source's call; ? = inconclusive; nt = no result given; + = active, no number; ! = a repeat was not active; [ ] = dose if it differs, or a comment. Hits are enriched below; roughly 22% of the tested compounds scored in any of these assays. Unless noted, calls come from the whole dose curve; as a rule, active = well fitted inhibition curve with a large enough effect; inconclusive = small, poorly fitted or top-dose-only effect, or another doubt; inactive = no such curve, though single readings can be large or run the other way.
SMILES,Pf growth 48h,Shiga inhibitor,Pf growth 96h,CHX counter,LmPK inhibitor
COc1cc(-c2[nH]ncc2CN(C)Cc2cc(C)[nH]n2)cc(OC)c1OC,-17%,-5,?,-1,-6%
CCc1occc(=O)c1Oc1cc(NN2CCCCC2)c([N+](=O)[O-])cc1[N+](=O)[O-],-40%,-4,?,-2,4%
Cc1ccc(CNC(=O)CCc2ccccc2)cc1,38%,19,28%,15*,1%
COc1ccc(Cl)cc1NC(=O)COC(=O)C1COc2ccccc2O1 (configuration not stated),0%,nt,-23%,nt,nt
COC(=O)c1cccc(NC(=O)C(C)(C)C)c1,74%,19,92%,-1,-2%
Clc1ccccc1CO/N=C1\CCCc2nonc21,-3%,17,?,15*,1%
O=C(Oc1ccccc1Cl)c1ccc(-n2cncn2)nc1,35%,-35,30%,-1,1%
COc1ccc(Br)c(-c2nnc(CS(=O)(=O)c3ccccc3)o2)c1,82%,89*,29%,36*,0%
CCN(CC(=O)NC(C)(C)C)C(=O)c1ccc2c(c1)S(=O)(=O)c1ccccc1C2=O,?,-18,-20%,-1,-2%
N#Cc1ccc(NC(=O)Cn2c3[n+](c4ccc(C(F)(F)F)cc42)CCCCC3)cc1,12µM*,-4,4.7µM*,0,-3%
CCOc1ccccc1NC(=O)CSc1ncnc2c1oc1ccccc12,-15%,-12,275%,23*,5%
CS(=O)(=O)c1ccc(NC(=O)CCCc2nc3ccccc3c(=O)[nH]2)cc1,16%,nt,13%,nt,nt
O=C1CCC(C(=O)N2CCN(c3cnccn3)CC2)CN1CCc1cccc(F)c1 (configuration not stated),-13%,12,2%,16,-4%
CCc1c(C)nc(SCC(=O)N2CCCCC2)[nH]c1=O,51%,-8,0%,2,-9%
C=CCn1c(SCC(=O)NCC2CCCO2)nnc1-c1ccncc1 (configuration not stated),4%,nt,8%,nt,nt
CCN(CC)CCn1c(=O)n(-c2ccc(Cl)cc2)c(=O)c2c3c(sc21)CN(C)CC3,4.7µM*,52,-15%,2,9%
CCOC(=O)Cn1cc(Cl)cc(C(=O)Nc2ccccc2)c1=O,20%,4,-1%,-1,1%
COc1ccccc1CNC(=O)CN1C(=O)NC2(CCCC2)C1=O,9%,nt,-6%,nt,nt
O=C(CNC(=O)c1ccc(Br)cc1)c1ccccc1,95%,29*,264%,28*,-8%
O=C(c1cc2ccccc2oc1=O)N1CCN(CCc2ccccc2)CC1,7%,42,9.3µM*,8,-1%
O=C(COc1coc(CN2CCc3ccccc3C2)cc1=O)Nc1cccc([N+](=O)[O-])c1,12µM*,nt,?,nt,nt
CCCCOC(=O)Nc1nc2ccc(OC)cc2s1,61%,53*,-7%,38*,-5%
COc1ccc(-n2nc(C(=O)NCC(=O)N3CCN(c4ccc(F)cc4)CC3)c3ccccc3c2=O)c(OC)c1,?,29,30%,16*,8%
O=C(COc1ccccc1Cl)Nc1ccc2c(c1)C(=O)NC2=O,1%,-5,?,-2,-8%
Oc1ccc(Cl)cc1,-1%,nt,-16%,nt,nt
SMILES,Pf growth 48h,Shiga inhibitor,Pf growth 96h,CHX counter,LmPK inhibitor
CC(C)c1ccc(NC(=O)C2CC2c2ccccc2)cc1 (configuration not stated),-3%,18,?,18*,-6%
COc1cccc(-c2nn(-c3ccccc3)cc2CN(C)C(C)c2ccon2)c1 (configuration not stated),?,-5,-6%,1,6%
O=C(NC1CCCCC1)c1ccc(OC2CCN(Cc3ccccn3)CC2)cc1,?,-14,-5%,-2,-8%
CNC[C@H](CC1CCCCC1)NC[C@H](CO)NCCc1cccc(C(F)(F)F)c1,?,-11,1.9µM*,-7,-7%
Cc1cccc(-c2noc(-c3ccno3)n2)c1,21%,91*,17%,40*,-5%
COc1ccc(CCNC(=O)c2ccc(OCC(=O)N3CCOCC3)c(OC)c2)cc1OC,-21%,-12,-13%,11,-7%
O=C(Cn1ncc2c3ccccc3n(Cc3ccc(F)cc3)c2c1=O)N1CCN(c2ncccn2)CC1,9.3µM*,-15,4%,-5,1%
Cc1[nH]nc2c1/C(=N/O)CC(c1ccccc1)C2 (configuration not stated),-14%,-2,?,1,-5%
CS(=O)(=O)N(CC(=O)NCc1ccccc1)c1ccc(Cl)cc1,8%,-3,0%,3,-6%
COc1cccc(C2C(C#N)=C(N)N(N(C)C)C3=C2C(=O)CC(C)(C)C3)c1OC (configuration not stated),?,-4,-7%,-2,-3%
Cc1cc2nnc(SCC(=O)N(C)C3CCS(=O)(=O)C3)n2c2ccccc12 (configuration not stated),3%,-9,7%,12,-2%
O=C(Nc1cccc(F)c1)/C(=C\c1cccnc1)NC(=O)c1ccco1,-6%,-4,-1%,1,-2%
COc1cc(C(=O)Cc2nc3ccccc3n2C)cc(OC)c1OC,?,21,-13%,8,3%
CCOC(=O)N1CCC(N2Cc3cccc(C(=O)NCc4ccc5c(c4)OCO5)c3C2=O)CC1,7.4µM*,-8,?,1,7%
S=C(NCCN1CCOCC1)Nc1ccc(-c2nc3ccccc3[nH]2)cc1,?,177*,?,28*,4%
CC(C)OC(=O)C1C2C=CC3(CN(C(C)c4ccc(Br)cc4)C(=O)C13)O2 (configuration not stated),nt,-18,10µM*,14,0%
CCC(=O)N(CCC(Cc1ccccc1)c1ccc2c(c1)OCO2)Cc1ccccc1F (configuration not stated),?,-22,12µM*,3,0%
CCOc1ccc(N(CC(=O)Nc2nccs2)S(=O)(=O)c2c(C)noc2C)cc1,nt,-19,?,-6,4%
Cc1c(C(C)(C)C)sc(=NC(=O)c2ccccc2O)n1C,86%,82*,?,38*,-1%
CCn1cc(/C=C(\NC(=O)c2ccc(OC)c(OC)c2)C(=O)N2CCN(C)CC2)c2ccccc21,?,-9,10µM*,-3,-1%
COc1ccccc1-n1nnnc1SCC(=O)Nc1ccc(C)c(N)c1,?,1,0%,1,3%
COc1cc2ncnc(NCCc3ccccc3)c2cc1OC,10µM*,-11,?,-3,1%
COc1ccc(C2=NN(CN3C(=O)C(=O)c4ccccc43)C(c3ccc(C)cc3)C2)cc1 (configuration not stated),nt,78*,?,25*,8%
CSc1ccccc1-c1nnc(-c2ccccc2)o1,152%,95*,101%,59*,-23%
CCOc1ccc(/C=C2/Sc3ccc(C(=O)N4CCOCC4)cc3N(C)C2=O)cc1OC,9.3µM*,-2,9%,9,1%
